Sampled rows, rich in hits. Any-hit rate of the full collection: about 6.6%.
NR3A LBD binder: modulators (binders) of human NR3A ligand-binding domain | hit rate 2.5% among 340,000 | Tm shift relative to glycine control, % at 25 µM | NR3A LBD differential scanning fluorimetry, Tm shift; 0% = protein alone, 100% = glycine-bound protein;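 active = melting temperature shift of at least 10% of the positive control shift, at one fixed dose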
Gli-Sufu antag: blocks Gli-Sufu signaling in a luciferase reporter; Sufu-KO-LIGHT fibroblasts, Gli luciferase reporter luminescence; inhibition, % at 5 µM; hit rate 0.74% among 340,000; AID 588413;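 active = inhibition above about 55%, limit read from the data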;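 also: 0% = DMSO-treated cells and 100% = wells with medium but no cells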
MPTP block: inhibitors of mitochondrial permeability transition pore; hit rate 1.4% among 360,000; inhibition, % at 10 µM; isolated mouse mitochondria, Ca2+ swelling absorbance, 30 min;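 active = inhibition of 50% or more, scaled per plate between neutral and stimulator controls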;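 also: 0% = DMSO wells given calcium and 100% = 1 mM EGTA wells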
Beta cell apopt: blocks beta cell apoptosis. INS-1E cytokine-induced death, ATP luminescence, 48 h; percent of positive-control rescue, neutral wells zero. protection from apoptosis, % (no concentration beside the values). hit rate 0.8% among 300,000. AID 435005;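 active = Every replicate reaches about 75%, or at least half do and their mean reaches it too, limit read from the data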;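 also: 0% = cytokine-treated negative control wells and 100% = positive control rescue; higher means more ATP so stronger rescue from cytokine killing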
Mdm2-MdmX inh: disrupts the human Mdm2-MdmX interaction | SaOS-2 split-luciferase Mdm2/MdmX complementation, luminescence | inhibition, % at 8 µM | O15151+Q00987 | hit rate 3% among 330,000;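 active = inhibition of at least 50% at 8 µM in the primary screen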
Target sequence (O15151 whole entry, looked up): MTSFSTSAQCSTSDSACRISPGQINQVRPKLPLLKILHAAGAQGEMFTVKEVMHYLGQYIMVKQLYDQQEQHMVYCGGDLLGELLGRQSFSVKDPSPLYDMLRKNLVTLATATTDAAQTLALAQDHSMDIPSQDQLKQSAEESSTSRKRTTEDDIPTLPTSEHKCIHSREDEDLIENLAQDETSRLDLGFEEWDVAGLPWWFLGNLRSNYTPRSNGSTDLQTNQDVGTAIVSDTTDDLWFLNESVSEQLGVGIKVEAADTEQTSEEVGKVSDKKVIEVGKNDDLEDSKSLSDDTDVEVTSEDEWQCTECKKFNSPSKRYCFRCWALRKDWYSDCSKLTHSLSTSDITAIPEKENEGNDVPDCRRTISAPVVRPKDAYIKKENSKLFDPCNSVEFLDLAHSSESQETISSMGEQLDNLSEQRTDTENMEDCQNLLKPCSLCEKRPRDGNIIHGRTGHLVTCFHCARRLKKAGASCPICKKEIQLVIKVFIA
Target sequence (Q00987 whole entry, looked up): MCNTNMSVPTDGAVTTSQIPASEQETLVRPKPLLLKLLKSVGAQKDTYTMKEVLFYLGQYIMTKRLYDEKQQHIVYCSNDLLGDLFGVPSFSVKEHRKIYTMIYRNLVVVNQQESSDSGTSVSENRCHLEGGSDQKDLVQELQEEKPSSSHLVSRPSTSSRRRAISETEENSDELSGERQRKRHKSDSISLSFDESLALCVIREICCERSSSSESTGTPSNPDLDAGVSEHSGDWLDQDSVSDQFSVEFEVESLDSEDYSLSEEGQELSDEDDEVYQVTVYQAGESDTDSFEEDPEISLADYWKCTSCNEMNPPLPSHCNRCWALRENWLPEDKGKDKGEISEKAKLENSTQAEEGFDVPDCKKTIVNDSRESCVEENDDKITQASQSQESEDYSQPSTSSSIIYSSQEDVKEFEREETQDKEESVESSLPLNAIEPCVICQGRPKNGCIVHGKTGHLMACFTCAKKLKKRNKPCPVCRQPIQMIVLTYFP
CSC inhib: blocks cancer stem cells; cancer stem cell-like cells viability, luminescence; inhibition, % at 7.5 µM; hit rate 1.1% among 300,000; AID 2717; in the data active = inhibition above about 75%; tested in HMLE shEcad cells
Rh123 counter: Rhodamine 123 counter-screen of mitochondrial pore hits; shares compounds with MPTP block; isolated mitochondria, membrane potential, Rhodamine 123 fluorescence; inhibition, % at 10 µM; hit rate 78% among 5,000; AID 624504; in the data active = inhibition above about 22%;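 also: 0% = DMSO vehicle and 100% = positive control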
MPTP abs DR: dose response confirmation of mitochondrial permeability transition pore inhibitors; shares compounds with MPTP block; isolated mitochondria swelling, absorbance; IC50, µM; hit rate 58% among 780; in the data active = IC50 below about 20 µM
MPTP cs DR: active in counter-screen for permeability transition pore inhibitors; shares compounds with MPTP block; hit rate 49% among 780; IC50, µM; AID 651564; isolated mitochondria counterscreen, fluorescence read-out; in the data active = IC50 below about 80 µM
The depositor's hits bear a star.

Cc1ccc(S(=O)(=O)N(C)C)cc1NC(=S)NC(C)CCCC(C)C (stereo not drawn) was read as NR3A LBD binder -4, Gli-Sufu antag 7, MPTP block 96*, Beta cell apopt 7, Mdm2-MdmX inh -23, CSC inhib 17 and Rh123 counter 92*.
`COC(=O)c1c([N+](=O)[O-])c(OC)c(OC)c(OC)c1[N+](=O)[O-]` gave NR3A LBD binder 0, Gli-Sufu antag -7, MPTP block -2, Beta cell apopt -3, Mdm2-MdmX inh 4 and CSC inhib -2.
`Cc1ccc(-c2nc(CS(=O)CC(=O)NCCCc3ccccc3)c(C)o2)cc1` (stereo not drawn) gave NR3A LBD binder -8, Gli-Sufu antag 5, MPTP block -2, Beta cell apopt -5, Mdm2-MdmX inh 12 and CSC inhib -6.
For CC(C)C[C@@H]1COc2cccc(N3CCC[C@@H]3CO)c2S(=O)(=O)N1 the results were MPTP block 0.
`Cc1ccc2[nH]c(O)c(N=Nc3ccccc3C)c2c1` gave NR3A LBD binder 0, Gli-Sufu antag -3, MPTP block 66*, Beta cell apopt -6, Mdm2-MdmX inh 0, CSC inhib 2, Rh123 counter -3, MPTP abs DR inactive and MPTP cs DR >80.
For Cc1ccc(NC(=O)CCNS(=O)(=O)c2ccc3[nH]c(=O)oc3c2)c(Cl)c1 the results were NR3A LBD binder -3, Gli-Sufu antag -9, MPTP block 0, Beta cell apopt -5, Mdm2-MdmX inh 18 and CSC inhib 2.
Screening O=C(COc1ccc2ccccc2c1Br)Nc1ccncc1 returned NR3A LBD binder 14*, Gli-Sufu antag -2, MPTP block 92*, Beta cell apopt -4, Mdm2-MdmX inh -2, CSC inhib 50 and Rh123 counter 82*.
`CCCCc1c(Cc2ccccc2)ncn1CCc1ccccc1OC` gave MPTP block 85* and Rh123 counter 114*.
Clc1cccc(Nc2ncnc3c2cnn3-c2ccccc2)c1 was read as NR3A LBD binder -2, Gli-Sufu antag -25, MPTP block 3, Mdm2-MdmX inh -20 and CSC inhib 56.
COc1ccc(NC(=O)Nc2ccc3nc([C@@H]4O[C@H](CO)[C@@H](O)[C@H](O)[C@H]4O)[nH]c3c2)cc1OC1CCCC1 was read as MPTP block 0.
For O=C(Nc1cccc([N+](=O)[O-])c1)N(c1ccccc1)c1ccccc1 the results were NR3A LBD binder 3, Gli-Sufu antag 4 and MPTP block 1.
For Cc1cc(NC(=O)Cn2cnc3c(nnn3-c3ccc(C)c(Cl)c3)c2=O)no1 the results were NR3A LBD binder 2, Gli-Sufu antag -4, MPTP block 1, Beta cell apopt -4, Mdm2-MdmX inh 43 and CSC inhib -9.
COc1ccc(CC(=O)Nc2cc3oc4ccccc4c3cc2OC)cc1 was read as NR3A LBD binder -2, Gli-Sufu antag -39, MPTP block 2, Beta cell apopt 7, Mdm2-MdmX inh -166 and CSC inhib 52.
COC(=O)c1cnc(Oc2ccc(NC(=O)NC(=O)c3c(F)cccc3F)cc2)cc1C(F)(F)F was read as NR3A LBD binder 0, Gli-Sufu antag 0, MPTP block 4, Beta cell apopt 0, Mdm2-MdmX inh 13 and CSC inhib 5.
Cc1cc2[nH]c(=S)[nH]c2cc1C was read as NR3A LBD binder 2, Gli-Sufu antag -7, MPTP block 1, Beta cell apopt -4 and CSC inhib -6.
Screening N#CCCn1c(SCC(=O)NCc2ccco2)nc2ccccc21 returned NR3A LBD binder 0, Gli-Sufu antag -2, MPTP block 74*, Beta cell apopt -8, Mdm2-MdmX inh 13, CSC inhib 0, Rh123 counter -2, MPTP abs DR inactive and MPTP cs DR >80.
For O=C(CSCCN1C(=O)c2ccccc2C1=O)Nc1ccc2ccccc2c1 the results were NR3A LBD binder -13, Gli-Sufu antag -29, MPTP block 15, Beta cell apopt -3, Mdm2-MdmX inh -3 and CSC inhib -4.
For O=C(Nc1cccc([N+](=O)[O-])c1)NN1CCCCCC1 the results were NR3A LBD binder 8, Gli-Sufu antag 8, MPTP block 94* and Rh123 counter 82*.
Screening O=C(NCc1ccccc1)c1ccc2nc(N3CCOCC3)sc2c1 returned NR3A LBD binder 1, Gli-Sufu antag -10, MPTP block 0, Beta cell apopt -3, Mdm2-MdmX inh -17 and CSC inhib -10.
`COc1ccccc1OCCCCN1CCN(C(c2ccccc2)c2ccccc2)CC1` gave NR3A LBD binder -1, Gli-Sufu antag 9, MPTP block 82*, Beta cell apopt 3, Mdm2-MdmX inh 40, CSC inhib 18, Rh123 counter -7, MPTP abs DR inactive and MPTP cs DR 65*.
`Cn1cc(NC(=O)Nc2ccc(C(F)(F)F)cc2)c(C(F)(F)F)n1` gave NR3A LBD binder -4, Gli-Sufu antag 6, MPTP block 66*, Beta cell apopt -8, Mdm2-MdmX inh 7, CSC inhib -3 and Rh123 counter 86*.
Screening Oc1ccc(-c2n[nH]c(C(F)(F)F)c2-c2ccccc2)c(O)c1 returned NR3A LBD binder 2, Gli-Sufu antag 70*, MPTP block 84*, Beta cell apopt 105*, Mdm2-MdmX inh 8, CSC inhib -15 and Rh123 counter 76*.
`COC(=O)c1scc(S(=O)(=O)C(C)C)c1N/N=C(\C#N)C(=O)c1ccc(Cl)cc1` gave NR3A LBD binder 5, Gli-Sufu antag 16, MPTP block 73*, Beta cell apopt 0, Mdm2-MdmX inh 23, CSC inhib 25 and Rh123 counter 78*.
CCOc1ccc(NC(=O)CN(C)C(=O)CSCc2ccc(C)cc2)cc1OCC was read as NR3A LBD binder 2, Gli-Sufu antag -8, MPTP block -1, Mdm2-MdmX inh 7 and CSC inhib -8.
Screening CCOC(=O)NC(=O)/C(C#N)=N\Nc1ccc(Cl)cc1 returned NR3A LBD binder -5, Gli-Sufu antag 4, MPTP block 90*, Mdm2-MdmX inh -14, CSC inhib -7 and Rh123 counter 95*.
`CC(NC(=S)NCc1ccc(F)cc1)C12CC3CC(CC(C3)C1)C2` (stereo not drawn) gave NR3A LBD binder 4, Gli-Sufu antag 16, MPTP block 80*, Mdm2-MdmX inh 0, CSC inhib -11 and Rh123 counter 90*.

Compound activity from PubChem.
